Sampled rows, rich in hits. Any-hit rate of the full collection: about 8.1%.
MCF10A rerep: inducers of DNA re-replication in MCF 10A breast cells | 350,000 compounds, 2.9% hits | MCF 10A DNA re-replication, Hoechst nuclear intensity, 48 h | AID 624296 | Potency, µM (top dose mostly 46.1 µM), without a hit: at the top dose activity, positive = re-replication, actives largely listed as activators; also: % of control where 0% means no effect; nearly all actives have a fitted effect of over 50% in size
KB-V1 cytotox: KB-V1 MDR subline cytotoxicity; KB-V1 MDR cells viability, CellTiter-Glo, 72 h; Potency, µM (titrated, usually from 46.1 µM), most hits filed as cytotoxic; 400,000 compounds, 3.4% hits; AID 1347076; also: % is scaled to controls: 0 for no effect and ±100 for the full control effect; nearly all actives have a fitted effect of over 60% in size
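Luminescent ATP read-out (CellTiter-Glo, 10 min) measures survival of drug-selected KB-V1 MDR cells after 72 h, 37 degrees C compound exposure. Medium: phenol-red-free DMEM, 10% FBS. Values from fitted concentration-response curves.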
ELG1 DNA repair: inhibitors of ELG1-dependent DNA repair in HEK293T cells; HEK293T ELG1-luciferase reporter, luminescence, 16 h; DNA damage induced by 5-fluorouridine; Potency, µM (highest dose often 46.1 µM), for inactives: at the top dose activity change, negative = inhibition, hits mostly inhibitors; 330,000 compounds, 2.3% hits; also: % is scaled to controls: 0 for no effect and ±100 for the full control effect; nearly all actives have a fitted effect of over 55% in size
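DMSO vehicle served as the neutral condition. Each well held 2,000 cells given 5-fluorouridine plus compound; after 16 hr at 37 °C/5% CO2, ONE-Glo was added and luciferase measured 30 min later.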
KB-3-1 cytotox: kills parental KB-3-1 adenocarcinoma cells; KB-3-1 viability, CellTiter-Glo ATP luminescence, 72 h; 400,000 compounds, 1.4% hits; Potency, µM (titrated, usually from 46.1 µM), actives largely listed as cytotoxic; AID 1347075; also: % is scaled to controls: 0 for no effect and ±100 for the full control effect; nearly all actives have a fitted effect of over 60% in size
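72 h, 37 °C compound treatment of KB-3-1 parental cells; CellTiter-Glo added, 10 min, luminescence read. Data corrected against DMSO-only plates and normalized before curve fitting.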
SW480 rereplic: DNA re-replication induction in SW480 cells; SW480 DNA re-replication, Hoechst DNA content imaging, 48 h; Potency, µM (highest dose often 46.1 µM), for the others: at the highest dose re-replication activation, actives largely listed as activators; 340,000 compounds, 1.8% hits; AID 624297; also: % of control where 0% means no effect; nearly all actives have a fitted effect of over 55% in size
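Per well, 250 cells were exposed to pinned compound for 48 hr. Nuclear DNA was visualised with Hoechst (40 min, 37 C) and total object intensity recorded by fluorescence scanning.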
The depositor's hits bear a star; i = inactive; ? = inconclusive; / = not tested or not shown; [ ] = remark or other dose. Calls follow the shape of the dose curve; as a rule, active = well fitted curve in the direction sought with a large enough effect; inconclusive = small, poorly fitted or top-dose-only effect, or another doubt; inactive = no such curve, though single readings can be large; an effect the other way counts as inactive or inconclusive. Potency is read from the fitted curve at half-maximal effect.

SMILES	MCF10A rerep	KB-V1 cytotox	ELG1 DNA repair	KB-3-1 cytotox	SW480 rereplic
Cc1ccccc1C(=O)OCC(=O)Nc1cccc(S(=O)(=O)N2CCCCC2)c1	/	i	/	i	/
COC(=O)c1ccc(Cn2cnc3ccccc3c2=O)cc1	1%	i	11%	i	-3%
Cc1cc(C)n2nc(SCC(=O)Nc3cccc(C(F)(F)F)c3)nc2n1	/	21µM*	/	?	/
CC(C)Cn1c(SCC(=O)N2CCN(C(=O)c3ccco3)CC2)nc2ccccc2c1=O	0.65µM*	i	-24%	i	8%
Cc1cccc(NC(=O)/C=C/c2ccc(Cl)cc2)n1	0%	16µM*	?	i	/
O=[N+]([O-])c1ccc(Nc2ccc(F)cc2)nc1	-2%	?	?	i	0%
O=C(Nc1nc2ccc(F)cc2s1)c1nc(S(=O)(=O)Cc2ccccc2)ncc1Cl	/	i	/	i	/
CCCCc1ccc(NC(=S)NCc2ccccc2OC)cc1	5%	i	?	i	-5%
COc1cccc(NC(=O)Cn2c(=O)n(Cc3ccco3)c(=O)c3cc(OC)c(OC)cc32)c1	/	i	/	i	/
CCN1CC2=C(OC(N)=C(C#N)C2c2cccs2)/C(=C/c2cccs2)C1 (stereo not drawn)	?	?	16µM*	i	?
CC(C)(C)N1CC(c2nc3ccccc3n2Cc2ccc(Cl)cc2)CC1=O (stereo not drawn)	15%	15µM*	-26%	i	0%
COc1cc(CNc2ccc(N3CCCCC3)cc2)ccc1OCC(=O)NC(C)(C)C	-2%	?	9.2µM*	?	0%
CCc1nc(C)cn1S(=O)(=O)c1cc(Br)ccc1OC	4%	16µM*	?	i	-1%
Cc1csc(NC(=O)CSc2nc3[nH]c(=O)cc(O)c3s2)n1	9.2µM*	21µM*	/	4.1µM*	?
CC(C)n1c(O)c(N=NC(=O)C2COc3ccccc3O2)c2ccccc21 (stereo not drawn)	13µM*	16µM*	?	i	?
CCOC(=O)c1nn(-c2ccc(Br)cc2)cc1C(=O)c1cccc2ccccc12	?	12µM*	?	?	?
O=C(CN1CCN(S(=O)(=O)c2ccc(F)c(Cl)c2)CC1)N1CCc2ccccc2C1	13%	9.2µM*	/	i	-1%
Cc1nc2c(cc(Oc3ccc(S(=O)(=O)N4CCOCC4)cn3)c3ccsc32)s1	2%	?	?	i	-6%
Cc1ccc2[nH]c3c(=O)n(N)c(C)nc3c2c1	31%	i	?	i	6.5µM*
COc1ccc(C2CC(c3cccs3)=NN2S(=O)(=O)c2ccc(C)cc2)cc1 (stereo not drawn)	14%	i	/	i	6%
CC(/C=N/NC(=O)c1ccncc1)=C\c1ccc(C(C)C)cc1	?	10µM*	?	i	1%
COc1ccccc1N(C)S(=O)(=O)c1ccc(C(=O)N2CCCc3ccccc32)cc1	?	i	15µM*	i	18%
NC(=S)c1cc2ccc(O)cc2oc1=O	21µM*	i	-14%	i	10µM*
Cc1nc2nc(SCC(=O)NCCc3ccccc3)nn2c(C)c1Cc1c(F)cccc1Cl	/	i	/	i	/
COc1ccc(CCNC2CC(=O)N(CCc3ccc(OC)c(OC)c3)C2=O)cc1OC (stereo not drawn)	-2%	18µM*	1%	i	-5%
SMILES	MCF10A rerep	KB-V1 cytotox	ELG1 DNA repair	KB-3-1 cytotox	SW480 rereplic
CCn1c(SCC(=O)Nc2ccccc2)nc2ccccc2c1=O	?	i	-9%	i	5%
CS(=O)(=O)c1ccccc1C(=O)Nc1cc2c(cc1C(=O)O)OCCCO2	-2%	i	-7%	i	3%
CCOc1ccc(N2CC(C(=O)N3CCc4ccccc4C3)CC2=O)cc1 (stereo not drawn)	6%	i	7%	i	-5%
CCOC(=O)CC1(CC(=O)OCC)NC(=O)c2c(C)sc(C(=O)OCC)c2N1	-4%	i	?	i	-6%
CCOc1cc(C)c(C(C)C)cc1S(=O)(=O)NCc1ccccn1	9%	9.2µM*	/	i	1%
CCCCn1nc(C(=O)NCc2ccccc2CN2CCCC2)c2ccccc2c1=O	1%	i	-15%	i	-2%
COc1ccc(N2CCN(C(=O)c3ccc(SC)cc3OC)CC2)cc1	-1%	?	-13%	i	8%
CCOc1cc(Br)c(CC(=O)NC2CCCCCC2)cc1OCC	?	10µM*	-29%	i	2%
C[N+](C)(C)CCC(=O)N1C/C(=C/c2ccccc2)C(=O)/C(=C\c2ccccc2)C1	?	10µM*	/	?	0.73µM*
Cn1c(SCC(=O)c2ccc3c(c2)Cc2ccccc2-3)nnc1-c1cccc(N)c1	18%	16µM*	1%	i	2%
c1ccc(Cn2nnnc2C(c2ccccn2)N2CCN(c3ccccc3)CC2)cc1 (stereo not drawn)	4%	i	-4%	i	3%
CCN(C(=O)COC(=O)CCOc1ccc(C(C)(C)C)cc1)c1c(N)n(Cc2ccccc2)c(=O)[nH]c1=O	23µM*	i	/	26µM*	0%
COc1ccc(C2CC(C(C)(C)C)=NN2c2ccc(S(N)(=O)=O)cc2)cc1 (stereo not drawn)	12%	i	8%	i	-15%
CCc1ccc2[nH]c(=O)c(CN(CCN(C)C)C(=S)NCc3ccco3)cc2c1	-5%	i	-14%	i	-4%
CCN(CC)S(=O)(=O)c1cc(C(=O)Nc2cc(Cl)ccc2N2CCN(C)CC2)ccc1Cl	-1%	i	18µM*	i	-4%
CCN(CC)C(=O)COc1c(-c2ccco2)oc2ccccc2c1=O	?	i	?	i	-7%
O=C(NCCN1CCOCC1)c1ccc(/C=C2\Sc3ccccc3N(Cc3ccccc3F)C2=O)cc1	?	?	21µM*	i	18µM*
COc1ccc(-c2nnc(SCC(=O)NCc3cccs3)n2C(C)C)cc1	0%	i	-8%	i	0%
Nc1ccc(-c2nnc(-c3ccc(N)cc3)o2)cc1	3%	?	?	i	-14%
COc1ccc(CN(C(=O)Cc2c[nH]c3ccccc23)C(C(=O)NC2CCCCC2)c2ccc(C)o2)cc1 (stereo not drawn)	?	?	21µM*	?	12%
COc1ccc(NC(=O)N2CCC(c3nc(-c4cccs4)no3)CC2)cc1	9%	6.5µM*	-4%	i	-10%
Cc1nn(-c2ccccc2)c(Cl)c1/C=N/NC(=O)CNC(=O)c1ccccc1Cl	?	i	?	i	?
COCCN(C(=O)COC(=O)/C=C/c1ccc2ccccc2n1)c1c(N)n(Cc2ccccc2)c(=O)[nH]c1=O	12%	i	12µM*	?	?
COC(=O)C1=C(N)Oc2cc(N(C)C)ccc2C1c1ccccc1OC (stereo not drawn)	9.2µM*	?	9%	i	12µM*
COc1ccc(-c2csc(NC(=S)NC(=O)/C=C/c3ccco3)n2)cc1Br	?	4.1µM*	14%	5.2µM*	?
